Screening results as filed in PubChem.
Statin myotox sup: suppression of simvastatin myotoxicity | C2C12 myotubes + simvastatin, ATP luminescence, 48 h; scaled: DMSO 0, geranylgeraniol control 100 | AID 602340 | rescue of ATP level, % at 7.49 µM | 0.78% of 330,000 active;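 active means mean ATP rescue above about 67%, or every replicate alone reaching that limit, limit read from the data, passing the limit was not always enough; inconclusive means no clear call, values can overlap the other calls; inactive means mean under the limit and some replicate under it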;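 further: myotubes were challenged with 10 µM simvastatin during compound exposure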
MITF act: activators of MITF-driven TRPM1 promoter activity in SK-MEL-5 cells | SK-MEL-5 TRPM1-promoter luciferase, 24 h; % of positive control, neutral wells = 0 | activation, % at 12.5 µM | 0.75% of 300,000 active | AID 588334;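 active means mean activation of at least 80% with every replicate also reaching 80%; inconclusive means mean reaches 80% but some replicate falls short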;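 further: 0% = neutral control wells and 100% = parthenolide positive control wells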
Wnt act: activators of Wnt/beta-catenin signaling; Wnt/beta-catenin reporter cell assay, activator, plate reader; activation, % at 9.35 µM; 1.2% of 300,000 active; in the data active means activation above about 30%, passing the limit was not always enough; inconclusive means no clear call, values can overlap the other calls;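 further: 0% = neutral control wells and 100% = positive control wells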
esBAF inh: inhibitors of esBAF chromatin remodeling in mouse ES cells. Bmi1-luciferase knock-in reporter, 24 h; 100% = twice the neutral-well signal. reporter increase, % at 12.5 µM. 2% of 350,000 active. AID 602393; in the data active means activation above about 40%; inconclusive means no clear call, values can overlap the other calls;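 further: 0% = median of the plate's neutral control wells and 100% = double that signal; a rise in the Bmi1 reporter signal indicates esBAF inhibition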
Active calls of the source: *; ? = inconclusive; nt = not tested or not shown. Compounds with a hit are over-represented: about 3% of the library has one in this group of screens.

SMILES	Statin myotox sup	MITF act	Wnt act	esBAF inh
CCCCCc1ccc(-c2ccc(OC)cc2)nc1	-9	97*	20	98*
CNC(=O)C[C@H]1CC[C@H]2[C@H](COc3ccc(NC(=O)Cc4cccs4)cc3C(=O)N2C)O1	-20	nt	nt	-3
COc1ccc(C(=O)N[C@H](C(=O)Nc2nc3c(s2)CCCC3)C(C)C)cc1	16	61	38*	65*
COc1ccc(NC(=O)Nc2cccc(F)c2)c(OC)c1	-13	35	15	7
FC(F)(F)c1cc(-c2ccccc2)nc(N2CCCCCC2)n1	1	nt	0	3
C(=N\Nc1nc2ccccc2[nH]1)/c1ccccc1	-10	80	0	55*
COc1ccc(NC(=O)CN(C)CC(=O)Nc2ccc(Cl)c(S(=O)(=O)N(C)C)c2)cc1	10	4	0	6
Cc1n[nH]c(=O)nc1N/N=C/c1ccco1	nt	17	49*	nt
COc1ccc2[nH]c3c(=O)n(CCc4ccccc4)cnc3c2c1	nt	63	37*	nt
CCCC(=O)Nc1ccc2c(c1)C(=O)N(C)C[C@H](OC)[C@H](C)CN(CCC(F)(F)F)[C@@H](C)CO2	-4	nt	nt	-2
O=C(C[C@@H]1CC[C@H]2[C@@H](COC[C@@H](O)CN2Cc2ccc(Oc3ccccc3)cc2)O1)Nc1nccs1	100*	nt	nt	18
C[C@@H]1CN([C@H](C)CO)C(=O)c2cc(NS(=O)(=O)c3cn(C)cn3)ccc2O[C@@H](C)CCCCO[C@H]1CN(C)CC1CCCCC1	3	nt	nt	0
O=C(/C=C/c1ccco1)Oc1ccc(C(=S)N2CCOCC2)cc1	nt	1	84*	nt
CN(c1ccc(C(=O)NCCSCc2ccco2)cc1)S(C)(=O)=O	-6	43	-1	26
Brc1ccc(-c2csc(-c3ccncc3)n2)cc1	nt	?	55*	nt
COc1ccccc1S(=O)(=O)N[C@H]1CC[C@H](CC(=O)N2CCN(C)CC2)O[C@H]1CO	-8	nt	nt	0
CCCn1cnc2cc(NCc3cccc(OC)c3)ccc21	-1	66	21	52*
C[C@H](CO)N1C[C@H](C)[C@H](CN(C)C(=O)Nc2ccccc2)Oc2ccc(NC(=O)Nc3ccc4c(c3)OCO4)cc2CC1=O	9	nt	nt	5
O=C(N/N=C/c1ccccc1O)NC12CC3CC(CC(C3)C1)C2	-46	136*	19	15
Cc1cc(C(=O)CSc2n[nH]c(N)n2)c(C)n1-c1cc(F)ccc1F	-5	36	14	51*
O=C(Nc1ccccc1)c1ccc(-c2ccc(Br)cc2)o1	-13	nt	33*	7
CCOC(=O)c1cc(-c2ccccc2)sc1NC(=O)CC	nt	1	8	nt
Cc1ccc(-c2nn(Cc3ccccc3)cc2/C=C/C(=O)O)cc1C	86*	-2	-2	-5
C[C@H]1CN([C@@H](C)CO)C(=O)c2cc(C#CC3CC3)cnc2O[C@H]1CN(C)C(=O)c1ccc(F)cc1	1	nt	nt	-5
O=C(c1ccc2c(c1)OCO2)N1CCc2ccccc21	1	24	3	21
SMILES	Statin myotox sup	MITF act	Wnt act	esBAF inh
C[C@@H]1CN([C@H](C)CO)C(=O)c2cc(NC(=O)Nc3ccc4c(c3)OCO4)ccc2O[C@@H](C)CCCCO[C@@H]1CN(C)Cc1ccc(C(=O)O)cc1	nt	nt	nt	-2
C[C@H](NC(=O)C[C@H]1C[C@@H]2c3cc(NC(=O)C4CCC4)ccc3O[C@@H]2[C@H](CO)O1)c1ccccc1	1	nt	nt	10
O/N=C/c1cn(-c2ccccc2)nc1-c1cccnc1	nt	8	0	nt
CN(C)c1ccc(/C=N/N2CCN(c3ccccn3)CC2)cc1	nt	nt	43*	nt
CCCNC(=O)[C@@H]1[C@@H](CO)[C@@H]2Cn3c(cccc3=O)[C@@H]2N1C(=O)CC1CC1	-5	nt	nt	-1
COc1cc2c(cc1NC(=O)c1ccc3c(c1)OCO3)oc1ccccc12	-8	66	22	47*
CC(C)NC(=O)N(C)C[C@H]1Oc2ccc(NC(=O)CCCCCC(=O)Nc3ccccc3N)cc2C(=O)N([C@H](C)CO)C[C@H]1C	nt	nt	nt	-4
COCc1cc(C)nc(N2CCN(Cc3ccccc3)CC2)c1C#N	106*	4	0	-6
Cc1cccc(NC(=O)c2cc(S(=O)(=O)NCc3ccco3)ccc2F)c1C	79*	13	2	6
O=C(O)Cn1cnc2c(oc3ccccc32)c1=O	-6	-5	7	3
Cc1nc(SCCc2ccccc2)[nH]c(=O)c1C	0	-11	nt	50*
Cc1[nH]nc2c1C(c1ccsc1)C(C#N)=C(N)O2 (centres undefined)	141*	-13	nt	-10
COc1ccc(-c2cc3cc(OC)c(OC)cc3cn2)cc1	6	72	?	68*
COc1ccccc1/C=C/C(=O)NCCC1=CCCCC1	nt	48	53*	nt
CCCC1CCC(c2ccc(OCC)cc2)=CC1=O (centres undefined)	-16	67	53*	29
CO[C@H]1CN(C)C(=O)c2ccc(NC(=O)Nc3cccc(F)c3)cc2OC[C@@H](C)N(C(=O)C2CC2)C[C@@H]1C	0	nt	nt	9
CNC(=O)C[C@H]1CC[C@H]2[C@@H](COC[C@H](O)CN2S(=O)(=O)c2ccc(Oc3ccccc3)cc2)O1	10	nt	nt	3
C[C@H](CO)N1C[C@H](C)[C@H](CN(C)CC2CCCCC2)Oc2ccc(NS(=O)(=O)c3ccc(F)cc3)cc2CC1=O	-16	0	-7	3
COCCCN1C(=O)C(=O)/C(=C(/O)c2ccc(C)cc2)C1c1ccccc1 (centres undefined)	nt	-5	nt	nt
Cn1c(NCc2cccs2)nc2ccccc21	13	32	nt	50*
CCOc1cccc(C2C(C(=O)c3ccco3)=C(O)C(=O)N2Cc2ccncc2)c1 (centres undefined)	122*	2	nt	8
CN(c1cccc(NC(=O)Nc2cccc(Cl)c2)c1)S(C)(=O)=O	-22	nt	-3	54*
C[C@H](CO)N1C[C@H](C)[C@@H](CN(C)S(=O)(=O)c2cccs2)Oc2ccc(NC(=O)Cc3ccccc3)cc2C1=O	-9	-4	-3	7
CCOC(=O)c1ccc(NC(=O)Cn2nnc3ccccc32)cc1	8	nt	0	95*
CO[C@@H]1CN(C)C(=O)c2ccc(NS(=O)(=O)c3cn(C)cn3)cc2OC[C@@H](C)N(CC2CC2)C[C@H]1C	-12	nt	nt	-4
N#C/C(=C/c1ccco1)c1nc2ccccc2s1	nt	5	51*	nt
O=C(OCc1cc([N+](=O)[O-])cc2c1OCOC2)c1ccc2ccccc2n1	nt	3	-2	nt
C[C@@H]1CN([C@@H](C)CO)C(=O)Cc2cc(NC(=O)Nc3ccccc3)ccc2O[C@H]1CN(C)Cc1ccncc1	-17	nt	nt	3
COc1cc(N)c(Cl)cc1NC(=O)c1ccccc1	4	-5	nt	-2
Cc1cc(C(=O)CN2C(=O)C3CC=CCC3C2=O)c(C)n1-c1ccccc1 (centres undefined)	-1	nt	48*	-11
